We go through one sequence from publication PMC7862700, “An all-to-all approach to the identification of sequence-specific readers for epigenetic DNA modifications on cytosine”.

Assay in all cases: DAPPL (digital affinity profiling via proximity ligation, sequencing); 10 mM Tris-HCl pH 7.5, 50 mM NaCl, 1 mM DTT, 4% glycerol, room temperature, 30 min; GST-TFs on glutathione beads, 16-mer random dsDNA library, 0.1% formaldehyde crosslink after washing; high values mean tight binding
One assay addresses T1, FLI1 (Homo sapiens, UniProt Q01543 1-452).
T1 sequence: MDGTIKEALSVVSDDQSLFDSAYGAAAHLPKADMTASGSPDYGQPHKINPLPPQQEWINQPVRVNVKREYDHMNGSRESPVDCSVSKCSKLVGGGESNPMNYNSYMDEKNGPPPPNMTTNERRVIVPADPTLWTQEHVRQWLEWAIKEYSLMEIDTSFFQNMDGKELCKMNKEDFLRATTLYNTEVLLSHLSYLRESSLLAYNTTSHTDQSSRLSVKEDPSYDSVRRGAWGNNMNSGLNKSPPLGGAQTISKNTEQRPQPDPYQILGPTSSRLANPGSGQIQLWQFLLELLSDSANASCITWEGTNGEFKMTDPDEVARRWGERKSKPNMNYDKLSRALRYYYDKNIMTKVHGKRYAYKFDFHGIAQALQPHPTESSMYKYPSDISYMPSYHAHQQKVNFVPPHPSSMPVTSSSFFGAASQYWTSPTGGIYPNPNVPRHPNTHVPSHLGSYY
Particulars: protein: recombinant; tags: N-terminal GST; dsDNA, one strand shown. The procedure, abridged: (§1)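 Human transcription factors were made in yeast as GST fusions, captured on glutathione beads and barcoded with DNA. With a tag-only sample included, the pool was incubated with 200 nmole of a random double-stranded 16-mer DNA library in Tris/NaCl/DTT/glycerol buffer at room temperature for 30 min, then crosslinked with 0.1% formaldehyde after washing, ligated by proximity, amplified and sequenced. For binding signal, each hexamer's read frequency for a factor is divided by its frequency for the tag-only sample.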

In the next assay the target is T2, ELK1 (Homo sapiens, UniProt P19419 1-428).
T2 sequence: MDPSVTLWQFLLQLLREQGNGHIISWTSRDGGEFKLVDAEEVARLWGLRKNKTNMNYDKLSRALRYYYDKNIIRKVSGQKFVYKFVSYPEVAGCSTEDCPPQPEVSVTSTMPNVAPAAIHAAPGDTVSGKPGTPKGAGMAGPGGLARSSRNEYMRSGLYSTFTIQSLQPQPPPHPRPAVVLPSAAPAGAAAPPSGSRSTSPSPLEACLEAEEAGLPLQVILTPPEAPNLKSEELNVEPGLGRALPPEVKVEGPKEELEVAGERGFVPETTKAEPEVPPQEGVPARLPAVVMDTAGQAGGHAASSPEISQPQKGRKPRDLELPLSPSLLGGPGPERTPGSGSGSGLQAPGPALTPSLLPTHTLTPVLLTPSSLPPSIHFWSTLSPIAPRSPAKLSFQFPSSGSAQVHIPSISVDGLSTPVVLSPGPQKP
The settings on record: protein: recombinant; tags: N-terminal GST; dsDNA, one strand shown. The procedure, abridged:
as §1

In another assay the target is T3, GABPA (Homo sapiens, UniProt Q06546 1-454).
T3 sequence: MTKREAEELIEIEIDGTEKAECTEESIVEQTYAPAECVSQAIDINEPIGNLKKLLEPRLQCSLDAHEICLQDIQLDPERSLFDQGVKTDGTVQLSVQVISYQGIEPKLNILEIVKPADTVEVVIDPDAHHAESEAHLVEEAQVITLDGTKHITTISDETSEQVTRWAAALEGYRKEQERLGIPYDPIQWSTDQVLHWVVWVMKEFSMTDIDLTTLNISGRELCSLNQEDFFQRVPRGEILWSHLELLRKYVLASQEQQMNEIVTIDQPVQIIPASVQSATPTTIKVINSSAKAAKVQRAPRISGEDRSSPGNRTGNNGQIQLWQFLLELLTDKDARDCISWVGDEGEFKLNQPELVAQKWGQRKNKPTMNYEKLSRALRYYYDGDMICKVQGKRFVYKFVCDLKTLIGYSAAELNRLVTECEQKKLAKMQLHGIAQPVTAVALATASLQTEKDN
Particulars: protein: recombinant; tags: N-terminal GST; dsDNA, one strand shown. The gist of the method: as §1

The next assay addresses T4, ERG (Homo sapiens, UniProt P11308 1-479).
T4 sequence: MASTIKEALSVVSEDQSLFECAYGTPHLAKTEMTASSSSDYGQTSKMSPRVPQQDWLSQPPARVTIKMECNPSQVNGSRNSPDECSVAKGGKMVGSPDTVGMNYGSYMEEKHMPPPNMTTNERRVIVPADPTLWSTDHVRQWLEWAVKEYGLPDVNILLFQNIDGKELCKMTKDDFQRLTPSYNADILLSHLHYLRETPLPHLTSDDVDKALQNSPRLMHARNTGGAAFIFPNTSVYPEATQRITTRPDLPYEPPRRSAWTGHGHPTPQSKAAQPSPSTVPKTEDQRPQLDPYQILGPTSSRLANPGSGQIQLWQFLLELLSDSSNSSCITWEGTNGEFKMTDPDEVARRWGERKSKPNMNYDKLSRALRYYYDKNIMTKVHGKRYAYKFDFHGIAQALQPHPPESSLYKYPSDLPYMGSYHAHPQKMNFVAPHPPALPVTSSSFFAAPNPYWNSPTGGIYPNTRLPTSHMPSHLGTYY
Particulars: protein: recombinant; tags: N-terminal GST; dsDNA, one strand shown. The gist of the method:
as §1

The target of the next assay is ELF1 (Homo sapiens, UniProt P32519 1-619). The settings on record: protein: recombinant; tags: N-terminal GST; dsDNA, one strand shown. The gist of the method:
as §1

A further assay concerns the target T5, EHF (Homo sapiens, UniProt Q9NZC4 1-300).
T5 sequence: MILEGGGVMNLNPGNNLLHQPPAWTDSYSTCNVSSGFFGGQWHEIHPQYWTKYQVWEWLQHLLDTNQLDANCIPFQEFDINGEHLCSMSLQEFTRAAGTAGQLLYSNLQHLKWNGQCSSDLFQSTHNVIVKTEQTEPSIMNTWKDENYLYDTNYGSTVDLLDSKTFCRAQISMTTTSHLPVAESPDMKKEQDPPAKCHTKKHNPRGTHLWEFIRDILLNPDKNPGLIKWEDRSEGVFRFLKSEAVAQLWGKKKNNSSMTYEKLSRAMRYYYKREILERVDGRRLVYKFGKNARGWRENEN
Particulars: protein: recombinant; tags: N-terminal GST; dsDNA, one strand shown. The procedure, abridged: as §1

The next assay addresses SPI1 (Homo sapiens, UniProt P17947 1-270). The settings on record: protein: recombinant; tags: N-terminal GST; dsDNA, one strand shown. The procedure, abridged:
as §1

Another assay concerns the target SPIB (Homo sapiens, UniProt Q01892 1-262). The settings on record: protein: recombinant; tags: N-terminal GST; dsDNA, one strand shown. The gist of the method:
as §1

A further assay deals with T6, ELK3 (Homo sapiens, UniProt P41970 1-407).
T6 sequence: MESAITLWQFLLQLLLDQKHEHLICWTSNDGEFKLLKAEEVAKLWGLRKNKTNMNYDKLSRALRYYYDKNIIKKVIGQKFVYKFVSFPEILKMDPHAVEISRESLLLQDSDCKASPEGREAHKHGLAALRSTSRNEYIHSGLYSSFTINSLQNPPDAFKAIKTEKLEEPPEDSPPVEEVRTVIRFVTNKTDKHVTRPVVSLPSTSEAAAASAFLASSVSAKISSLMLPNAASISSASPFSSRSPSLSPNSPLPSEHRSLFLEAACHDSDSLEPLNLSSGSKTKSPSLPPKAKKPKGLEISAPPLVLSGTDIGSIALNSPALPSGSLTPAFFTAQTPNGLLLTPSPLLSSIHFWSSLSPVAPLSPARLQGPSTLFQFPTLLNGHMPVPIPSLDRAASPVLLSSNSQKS
The settings on record: protein: recombinant; tags: N-terminal GST; dsDNA, one strand shown. The procedure, abridged:
as §1

For the next assay, the target named is T7, FEV (Homo sapiens, UniProt Q99581 1-238).
T7 sequence: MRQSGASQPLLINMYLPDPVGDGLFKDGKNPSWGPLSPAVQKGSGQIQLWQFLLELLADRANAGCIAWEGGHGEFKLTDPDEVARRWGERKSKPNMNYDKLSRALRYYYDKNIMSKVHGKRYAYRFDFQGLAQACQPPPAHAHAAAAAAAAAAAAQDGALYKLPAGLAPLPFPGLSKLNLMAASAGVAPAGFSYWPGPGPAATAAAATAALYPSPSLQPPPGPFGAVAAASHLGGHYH
Particulars: protein: recombinant; tags: N-terminal GST; dsDNA, one strand shown. The procedure, abridged: as §1

The target in another assay is ETV5 (Homo sapiens, UniProt P41161 1-510). Particulars: protein: recombinant; tags: N-terminal GST; dsDNA, one strand shown. The procedure, abridged:
as §1

The next assay has as its target HSF1 (Homo sapiens, UniProt Q00613 1-529). Particulars: protein: recombinant; tags: N-terminal GST; chain copies: 3; dsDNA, one strand shown. The procedure, abridged: as §1
In another assay the target is T8, SPIC (Homo sapiens, UniProt Q8N5J4 1-248).
T8 sequence: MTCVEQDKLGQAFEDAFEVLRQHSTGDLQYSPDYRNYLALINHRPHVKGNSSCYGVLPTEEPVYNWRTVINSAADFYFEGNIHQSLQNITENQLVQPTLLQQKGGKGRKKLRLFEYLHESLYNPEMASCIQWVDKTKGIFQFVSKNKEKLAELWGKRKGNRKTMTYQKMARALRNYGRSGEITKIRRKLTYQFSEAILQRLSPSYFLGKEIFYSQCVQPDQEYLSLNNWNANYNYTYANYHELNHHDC
Particulars: protein: recombinant; tags: N-terminal GST; dsDNA, one strand shown. The procedure, abridged:
as §1

Another assay deals with ELF4 (Homo sapiens, UniProt Q99607 1-663). Particulars: protein: recombinant; tags: N-terminal GST; dsDNA, one strand shown. The gist of the method:
as §1

Another assay concerns the target T9, ELK4 (Homo sapiens, UniProt P28324-2 1-405).
T9 sequence: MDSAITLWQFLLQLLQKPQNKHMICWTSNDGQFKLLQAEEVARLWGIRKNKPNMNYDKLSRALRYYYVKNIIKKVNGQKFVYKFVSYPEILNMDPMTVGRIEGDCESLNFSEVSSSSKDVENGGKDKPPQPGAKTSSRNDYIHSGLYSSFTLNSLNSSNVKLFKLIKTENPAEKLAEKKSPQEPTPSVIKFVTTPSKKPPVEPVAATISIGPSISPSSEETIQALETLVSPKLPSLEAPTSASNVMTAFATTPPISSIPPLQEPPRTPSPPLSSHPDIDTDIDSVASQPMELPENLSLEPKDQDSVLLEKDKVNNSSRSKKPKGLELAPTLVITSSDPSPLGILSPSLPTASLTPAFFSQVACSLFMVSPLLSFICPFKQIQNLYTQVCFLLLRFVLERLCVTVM
The settings on record: protein: recombinant; tags: N-terminal GST; dsDNA, one strand shown. The gist of the method:
as §1

For the next assay, the target named is T10, ETV2 (Homo sapiens, UniProt O00321 1-342).
T10 sequence: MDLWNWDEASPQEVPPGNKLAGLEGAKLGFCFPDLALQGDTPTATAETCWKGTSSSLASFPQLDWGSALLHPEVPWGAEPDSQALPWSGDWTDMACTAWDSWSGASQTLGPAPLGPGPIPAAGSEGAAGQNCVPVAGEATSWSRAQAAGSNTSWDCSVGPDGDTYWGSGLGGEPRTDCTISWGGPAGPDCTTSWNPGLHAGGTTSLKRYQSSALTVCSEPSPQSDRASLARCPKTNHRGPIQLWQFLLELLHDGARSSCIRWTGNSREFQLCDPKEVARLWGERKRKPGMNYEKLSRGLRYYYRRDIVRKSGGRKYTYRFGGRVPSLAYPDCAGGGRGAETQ
The settings on record: protein: recombinant; tags: N-terminal GST; dsDNA, one strand shown. The gist of the method:
as §1

Another assay has as its target T11, ELF3 (Homo sapiens, UniProt P78545 1-371).
T11 sequence: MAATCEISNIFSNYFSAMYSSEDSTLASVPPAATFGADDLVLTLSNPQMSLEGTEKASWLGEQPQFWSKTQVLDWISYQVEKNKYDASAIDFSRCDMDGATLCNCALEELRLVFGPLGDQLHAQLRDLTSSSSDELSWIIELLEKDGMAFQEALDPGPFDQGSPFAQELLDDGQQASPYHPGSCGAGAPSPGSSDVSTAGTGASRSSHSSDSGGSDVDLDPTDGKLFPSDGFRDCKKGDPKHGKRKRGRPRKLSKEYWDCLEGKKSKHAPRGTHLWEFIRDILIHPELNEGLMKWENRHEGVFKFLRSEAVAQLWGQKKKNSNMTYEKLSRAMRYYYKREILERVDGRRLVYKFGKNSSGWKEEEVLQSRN
Particulars: protein: recombinant; tags: N-terminal GST; dsDNA, one strand shown. The gist of the method:
as §1

For another assay, the target named is CRX (Homo sapiens, UniProt O43186 1-299). The settings on record: protein: recombinant; tags: N-terminal GST; dsDNA, one strand shown. The gist of the method: as §1
Sequence of CRX (O43186 whole entry): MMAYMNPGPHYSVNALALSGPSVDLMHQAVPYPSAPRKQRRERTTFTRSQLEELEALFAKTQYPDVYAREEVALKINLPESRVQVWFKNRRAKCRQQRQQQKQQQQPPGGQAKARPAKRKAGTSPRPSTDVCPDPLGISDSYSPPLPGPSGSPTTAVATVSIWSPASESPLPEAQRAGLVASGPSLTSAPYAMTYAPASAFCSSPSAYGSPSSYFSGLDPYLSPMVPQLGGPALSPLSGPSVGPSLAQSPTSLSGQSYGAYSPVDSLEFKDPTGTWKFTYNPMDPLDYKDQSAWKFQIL
A further assay concerns the target ETV1 (Homo sapiens, UniProt P50549 1-477). Particulars: protein: recombinant; tags: N-terminal GST; dsDNA, one strand shown. The gist of the method: as §1

Sequence of ELF4 (Q99607 whole entry): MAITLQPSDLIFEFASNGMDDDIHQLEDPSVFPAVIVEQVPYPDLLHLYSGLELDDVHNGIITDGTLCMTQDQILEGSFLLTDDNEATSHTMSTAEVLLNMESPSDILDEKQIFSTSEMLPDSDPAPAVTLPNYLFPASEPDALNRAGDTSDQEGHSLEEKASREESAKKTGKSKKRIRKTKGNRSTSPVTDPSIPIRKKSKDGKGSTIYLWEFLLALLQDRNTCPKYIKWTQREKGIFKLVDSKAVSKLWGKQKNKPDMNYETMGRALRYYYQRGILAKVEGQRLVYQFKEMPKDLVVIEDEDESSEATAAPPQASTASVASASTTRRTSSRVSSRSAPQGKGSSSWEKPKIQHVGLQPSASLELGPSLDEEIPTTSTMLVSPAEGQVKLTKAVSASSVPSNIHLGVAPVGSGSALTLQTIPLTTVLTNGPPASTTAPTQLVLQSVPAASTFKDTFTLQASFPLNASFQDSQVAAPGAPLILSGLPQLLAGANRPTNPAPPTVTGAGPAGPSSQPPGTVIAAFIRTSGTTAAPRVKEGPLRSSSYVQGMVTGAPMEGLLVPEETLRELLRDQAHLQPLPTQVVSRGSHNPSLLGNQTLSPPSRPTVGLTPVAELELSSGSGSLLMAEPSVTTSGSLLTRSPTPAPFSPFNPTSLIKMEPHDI
Sequence of HSF1 (Q00613 whole entry): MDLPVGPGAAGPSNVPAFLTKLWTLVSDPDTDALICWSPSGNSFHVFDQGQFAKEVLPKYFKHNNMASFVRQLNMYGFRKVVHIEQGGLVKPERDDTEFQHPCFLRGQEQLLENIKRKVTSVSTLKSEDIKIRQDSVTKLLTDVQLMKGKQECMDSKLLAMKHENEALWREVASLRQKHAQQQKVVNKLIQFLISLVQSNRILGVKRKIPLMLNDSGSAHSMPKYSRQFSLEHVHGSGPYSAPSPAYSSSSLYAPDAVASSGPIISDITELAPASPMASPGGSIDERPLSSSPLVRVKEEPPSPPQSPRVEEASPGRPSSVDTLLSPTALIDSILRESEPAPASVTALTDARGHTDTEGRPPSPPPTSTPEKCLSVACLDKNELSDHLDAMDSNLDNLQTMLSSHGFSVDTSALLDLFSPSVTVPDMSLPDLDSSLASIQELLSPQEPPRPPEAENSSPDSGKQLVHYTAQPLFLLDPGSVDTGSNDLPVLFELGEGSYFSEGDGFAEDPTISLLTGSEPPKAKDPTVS
Sequence of ETV1 (P50549 whole entry): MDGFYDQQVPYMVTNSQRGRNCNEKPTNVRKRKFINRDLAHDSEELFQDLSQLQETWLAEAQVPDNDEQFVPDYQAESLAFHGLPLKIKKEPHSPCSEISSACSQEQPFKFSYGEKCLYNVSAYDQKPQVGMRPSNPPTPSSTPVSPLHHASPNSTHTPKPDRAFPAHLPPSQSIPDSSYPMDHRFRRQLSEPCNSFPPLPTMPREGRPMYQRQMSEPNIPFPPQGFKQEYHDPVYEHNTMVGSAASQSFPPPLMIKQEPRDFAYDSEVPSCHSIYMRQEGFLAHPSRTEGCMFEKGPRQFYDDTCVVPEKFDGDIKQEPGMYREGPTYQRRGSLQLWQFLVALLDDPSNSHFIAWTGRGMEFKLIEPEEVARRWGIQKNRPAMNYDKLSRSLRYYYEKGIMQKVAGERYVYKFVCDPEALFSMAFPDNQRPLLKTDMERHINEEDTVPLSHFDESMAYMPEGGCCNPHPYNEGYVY
Sequence of SPIB (Q01892 whole entry): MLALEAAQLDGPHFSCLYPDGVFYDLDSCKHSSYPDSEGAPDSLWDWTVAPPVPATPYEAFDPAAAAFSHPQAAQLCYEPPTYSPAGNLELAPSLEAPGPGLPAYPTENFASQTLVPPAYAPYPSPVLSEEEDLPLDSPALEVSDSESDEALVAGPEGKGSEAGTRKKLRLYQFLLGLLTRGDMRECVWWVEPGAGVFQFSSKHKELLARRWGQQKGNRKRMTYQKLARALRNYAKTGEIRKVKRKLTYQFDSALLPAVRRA
Sequence of ETV5 (P41161 whole entry): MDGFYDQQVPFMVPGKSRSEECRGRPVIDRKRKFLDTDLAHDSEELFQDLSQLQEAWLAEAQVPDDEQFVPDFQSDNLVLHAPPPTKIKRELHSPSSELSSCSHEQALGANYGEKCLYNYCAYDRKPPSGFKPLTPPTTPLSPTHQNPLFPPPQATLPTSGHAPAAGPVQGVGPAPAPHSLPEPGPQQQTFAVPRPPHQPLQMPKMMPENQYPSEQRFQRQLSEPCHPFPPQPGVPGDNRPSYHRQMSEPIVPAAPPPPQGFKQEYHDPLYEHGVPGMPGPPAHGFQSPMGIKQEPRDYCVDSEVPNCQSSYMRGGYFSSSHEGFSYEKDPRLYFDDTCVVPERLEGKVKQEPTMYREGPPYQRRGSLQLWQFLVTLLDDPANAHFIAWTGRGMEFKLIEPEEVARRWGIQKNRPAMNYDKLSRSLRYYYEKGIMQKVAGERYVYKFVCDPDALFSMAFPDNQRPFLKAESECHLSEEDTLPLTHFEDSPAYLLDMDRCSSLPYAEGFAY
Sequence of ELF1 (P32519 whole entry): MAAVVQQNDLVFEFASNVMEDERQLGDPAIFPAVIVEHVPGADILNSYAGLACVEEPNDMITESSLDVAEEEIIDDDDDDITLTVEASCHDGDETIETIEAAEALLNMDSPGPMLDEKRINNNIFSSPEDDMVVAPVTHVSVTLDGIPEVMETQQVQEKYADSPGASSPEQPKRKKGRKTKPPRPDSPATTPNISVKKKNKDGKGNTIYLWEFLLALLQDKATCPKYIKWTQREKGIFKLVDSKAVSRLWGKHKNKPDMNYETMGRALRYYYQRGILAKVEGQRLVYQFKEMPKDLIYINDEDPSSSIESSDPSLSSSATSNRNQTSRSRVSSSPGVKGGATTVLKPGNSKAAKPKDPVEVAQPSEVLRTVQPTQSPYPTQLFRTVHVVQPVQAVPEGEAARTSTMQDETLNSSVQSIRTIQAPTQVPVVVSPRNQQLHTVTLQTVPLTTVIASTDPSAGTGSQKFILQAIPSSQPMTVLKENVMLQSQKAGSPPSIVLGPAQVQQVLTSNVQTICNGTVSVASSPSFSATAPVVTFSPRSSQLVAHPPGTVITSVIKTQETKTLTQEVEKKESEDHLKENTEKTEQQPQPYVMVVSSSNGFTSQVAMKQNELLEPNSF

Regarding ACGATA, the binding signal is 1.19 fold enrichment (6-mer frequency, TF over GST control) with FLI1; 1.12 fold enrichment (6-mer frequency, TF over GST control) in the assay with ELK1; 1.23 fold enrichment (6-mer frequency, TF over GST control) with GABPA; 1.14 fold enrichment (6-mer frequency, TF over GST control) with ERG; 1.19 fold enrichment (6-mer frequency, TF over GST control) with ELF1; 1.15 fold enrichment (6-mer frequency, TF over GST control) in the assay with EHF. The binding signal was 1.09 fold enrichment (6-mer frequency, TF over GST control) with SPI1; 1.23 fold enrichment (6-mer frequency, TF over GST control) in the assay with SPIB; 1.16 fold enrichment (6-mer frequency, TF over GST control) in the assay with ELK3; 1.12 fold enrichment (6-mer frequency, TF over GST control) with FEV; 1.16 fold enrichment (6-mer frequency, TF over GST control) in the assay with ETV5; 1.17 fold enrichment (6-mer frequency, TF over GST control) in the assay with HSF1. Further, the binding signal is 1.38 fold enrichment (6-mer frequency, TF over GST control) with SPIC; 1.22 fold enrichment (6-mer frequency, TF over GST control) in the assay with ELF4; 1.18 fold enrichment (6-mer frequency, TF over GST control) in the assay with ELK4; 1.22 fold enrichment (6-mer frequency, TF over GST control) in the assay with ETV2; 1.04 fold enrichment (6-mer frequency, TF over GST control) with ELF3; 1.26 fold enrichment (6-mer frequency, TF over GST control) with CRX. Besides, in the assay with ETV1, the binding signal is 1.15 fold enrichment (6-mer frequency, TF over GST control).
